High-throughput results (PubChem)
Artemis endo inh = blocks endonuclease activity of human Artemis; recombinant Artemis, quenched FAM hairpin cleavage fluorescence; actives 0.78% (n = 30,000); inhibition, % at 10 µM; AID 686954; Q96SD1;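 active = at 10 µM dose, at least 30% inhibition, measured as corrected fluorescence normalized to stimulator and neutral control wells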
Starred values were filed as active, the others as inactive. Only a selection was taken, and hits are over-represented in it overall.

SMILES	Artemis endo inh
CC(=O)c1sc2nc(-c3cccs3)cc(C(F)(F)F)c2c1N	-5.8
C/C(N)=C(\C#N)C(=O)NCc1ccccn1	0.8
c1cncc(-c2nnc3sc(C4CCCCC4)nn23)c1	2.4
COC(=O)c1ccc(C2/C(=C(/O)c3ccc(OC(C)C)cc3)C(=O)C(=O)N2c2cc(C)on2)cc1 (stereo not drawn)	31.9*
CCn1c(Cc2cccc3ccccc23)nnc1SCC(=O)Nc1nccs1	15.3
CCC(C)Sc1nc2ccccc2c(=O)[nH]1 (stereo not drawn)	-1.2
S=c1[nH]nc(C2COc3ccccc3O2)o1 (stereo not drawn)	30.6*
Nc1ccc2oc(-c3cccc4ccccc34)nc2c1	-2.0
Oc1c(Br)cc(C2N=C(c3ccccc3Cl)NO2)cc1Br (stereo not drawn)	31.2*
N#Cc1c(NC(=O)CCn2cnc3ccccc3c2=O)oc(-c2ccccc2)c1-c1ccccc1	8.4
COc1ccc(-n2c(SCC#N)nc3ccccc3c2=O)cc1	-0.5
Cc1nc2ccc(NC(=O)c3cccc(S(=O)(=O)N4CC(C)OC(C)C4)c3)cc2s1 (stereo not drawn)	-9.6
CN(C)/N=C/c1c(O)ccc2ccccc12	-0.7
CC1CCCCN1S(=O)(=O)c1ccc(C(=O)Nc2nnc(-c3ccccc3Cl)o2)cc1 (stereo not drawn)	32.1*
COc1cc2c(C#N)c(N3CCN(c4ccccc4OC)CC3)nc(N)c2c(N)n1	45.4*
COc1ccc(-n2nnnc2-c2cn(C)nc2C(F)(F)F)cc1	-5.7
O=C(NNC(=O)c1ccc([N+](=O)[O-])o1)c1ccccc1	0.2
CCOC(=O)C1=C(c2ccccc2)NC(=S)NC1C (stereo not drawn)	-0.4
CCSC1=N/C(=C\c2ccc3c(c2)OCO3)C(=O)S1	5.4
Cc1cc(N2CCN(c3cccc(C)c3C)CC2)nc(-c2ccccc2)n1	3.3
O=C(O)c1cc(-c2ccccc2Cl)n[nH]1	-8.9
O=c1c2ccccc2nc2n1C(CSCc1ccc(Cl)cc1)CS2 (stereo not drawn)	-2.4
Cc1ccccc1NC(=O)CN1C(=O)S/C(=C\c2cccn2-c2cccc(C(=O)O)c2)C1=O	22.4
Cc1ccc(S(=O)(=O)NC(=O)c2cc(C)n(CCCn3ccnc3)c2C)cc1	-0.5
Cc1cccc(-n2cnc(C(=O)N/N=C/c3ccccc3)c2)n1	8.1
SMILES	Artemis endo inh
Cc1cccc(C)c1NC(=O)CN1C(=O)S/C(=C\c2cccn2-c2cccc(C(=O)O)c2)C1=O	22.0
COc1ccc(C2(CNC(=O)CCC(=O)O)CCCC2)cc1	3.1
N#CC1=C(N)Oc2n[nH]c(-c3cccs3)c2C1c1ccoc1 (stereo not drawn)	38.6*
COc1ccc2c(c1)c(C(O)CN1CCC(Cc3ccccc3)CC1)c(C)n2C (stereo not drawn)	-0.8
CCSC1=N/C(=C\c2ccc(-c3ccccc3[N+](=O)[O-])o2)C(=O)S1	34.0*
Cc1ccc(N2C(=O)CC(Sc3ncn[nH]3)C2=O)cc1C (stereo not drawn)	-6.2
O=C(NCC1(c2ccccc2)CCCC1)c1cccc(Br)c1	4.3
Cc1[nH][nH]c(=O)c1C(c1c(C)[nH][nH]c1=O)c1cn(Cc2cccc3ccccc23)c2ccccc12	46.9*
CNC(=O)CC(=O)Nc1ccccc1C(=O)O	-4.9
COc1ccccc1N1CCN(c2nc(N)c(C#N)c(CC#N)c2C#N)CC1	-3.2
Cc1ccc2nc(N/N=C\c3ccc([N+](=O)[O-])o3)nc(-c3ccccc3)c2c1	39.2*
CC(=O)N(/N=C1\Sc2ccccc2C1=O)c1ccccc1C	31.9*
CC1Cc2ccccc2N1C(=O)C1CCCN(S(=O)(=O)c2cccc3nsnc23)C1 (stereo not drawn)	9.6
CC(=O)NC(=O)COC(=O)/C=C/c1c(C)nn(Cc2c(Cl)cccc2Cl)c1Cl	-5.3
COc1ccc(C(=O)Nc2ccc(Cl)cc2C(=O)NCCN2CCOCC2)cc1	-3.4
CCC(C)n1c(-c2cccs2)nc2nc3ccccc3nc21 (stereo not drawn)	-1.5
Cc1csc(Nc2ccccc2C(F)(F)F)n1	-2.7
O=C(Nc1nccs1)C1C2/C=C\CCCCC21 (stereo not drawn)	-8.5
CCNC(=O)CN1c2cccc3cccc(c23)S1(=O)=O	8.2
O=C1/C(=C/c2ccccc2)CSc2sccc21	-2.1
O=C1c2ccccc2C(=O)N1CCc1nc2ccccc2c(=O)n1Cc1ccco1	3.1
CCn1c(=O)c(C(=O)NCCCO)c(O)c2ccccc21	-6.7
COc1ccc(CCSc2nnc(C3CCCCC3)n2N)cc1	-2.1
O=C(Nc1cccc2nsnc12)C1CC(=O)N(c2ccccc2)C1 (stereo not drawn)	7.0
CCOC(=O)CSc1nnc(SCCN2C(=O)c3ccccc3C2=O)s1	-5.5
SMILES	Artemis endo inh
CC(C)c1ccc(C(=O)CC2(O)C(=O)N(CN3CCOCC3)c3ccccc32)cc1 (stereo not drawn)	-5.2
N#Cc1nc(-c2ccc(OCc3ccc(Cl)cc3)cc2)oc1NCCCn1ccnc1	49.2*
Cc1ccc(/C(O)=C2\C(=O)C(=O)N(c3cc(C)on3)C2c2cccc(Br)c2)cc1 (stereo not drawn)	11.9
COc1cccc(/C=N/NC(=O)CSc2nnc(C)n2-c2ccccc2)c1OC	-9.7
COc1ccc(-c2nn(-c3ccccc3)cc2CO)cc1	3.7
Cc1cc(/C=N/n2cnnc2)c(C)n1-c1ccc(OCc2ccc(Cl)cc2)cc1	32.8*
N#Cc1c(N2CCCCC2)nc(N)c2c(N)nc3c(c12)CC(c1ccccc1)O3 (stereo not drawn)	12.6
O=C(O)c1ccccc1C(=O)OCc1ccccc1	-3.8
COc1cccc(/C=N\n2c(C)nnc2C)c1OC	-4.9
COc1cccc(OCCOc2c(OC)cccc2OC)c1	-5.0
Cc1cc(NC(=O)CSc2nc3ccccc3c(=O)n2-c2ccccc2)no1	-5.7
COc1ccc(OC)c(NC(=O)C2COc3ccccc3O2)c1 (stereo not drawn)	-1.3
Cc1ccc(C(C(=O)NC2CCCCC2)N(Cc2ccco2)C(=O)Cn2cnc3ccccc32)cc1 (stereo not drawn)	7.7
COc1ccc(-c2nc(C#N)c(NC(C)c3ccccc3)o2)cc1OC (stereo not drawn)	5.7
O=C(NC(C(=O)N/N=C/c1c2ccccc2cc2ccccc12)c1n[nH]c(=O)c2ccccc12)c1ccccc1 (stereo not drawn)	43.9*
CC(C)NC(=O)/C(=C/c1ccco1)c1ccccc1	-7.5
COCc1cc(C)nc(OCC(=O)N/N=C\c2cc(C)n(-c3cccc(C(F)(F)F)c3)c2C)c1C#N	1.1
O=C(Nc1cccnc1)c1cnn2c(C(F)F)cc(C3CC3)nc12	-4.3
Cc1ccc(C(=O)N/C(=C\c2ccc(-c3cc(Cl)ccc3Cl)o2)C(=O)NCc2cccnc2)cc1	34.1*
COc1ccccc1S(=O)(=O)Nc1ccc(-c2nnc3n2CCCCC3)cc1	-4.5
COc1ccccc1N1CCN(c2nc3ccccn3c(=O)c2C=O)CC1	-6.4
CCOC(=O)c1sc(C)c2c1NC(c1ccc(Cl)cc1)NC2=O (stereo not drawn)	8.0
C=CCn1c(SCC(=O)Nc2ncc(Cc3cc(Cl)ccc3Cl)s2)nnc1-c1ccncc1	-1.3
Cc1csc(CCc2nc(C)cs2)n1	-8.3
C/C(CC(=O)Nc1ccc(N(C)C)cc1)=N\NC(=O)c1ccccn1	33.5*
Cc1ccc(CO/N=C\Cc2snc(Sc3ncc(C(F)(F)F)cc3Cl)c2C#N)cc1	3.1
